In general, inhibition refers to the drop in the measured response relative to a control, in per cent.

Screen size: about 320,000 compounds; about 3,100 (0.97%) were called active. This is one part of a sample in which actives are shown more often than they occur.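 How the source made its calls: active means mean replicate inhibition of at least 70% and a set share of replicates each scoring 70 or more; inconclusive means meets just one of the two criteria; inactive means fails both criteria.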

91 compounds from PubChem BioAssay AID488896 (Broad Institute, 2010) can be followed below.

Chain of Scavenger receptor class B member 1 (Mus musculus) (Q61009 whole entry, looked up): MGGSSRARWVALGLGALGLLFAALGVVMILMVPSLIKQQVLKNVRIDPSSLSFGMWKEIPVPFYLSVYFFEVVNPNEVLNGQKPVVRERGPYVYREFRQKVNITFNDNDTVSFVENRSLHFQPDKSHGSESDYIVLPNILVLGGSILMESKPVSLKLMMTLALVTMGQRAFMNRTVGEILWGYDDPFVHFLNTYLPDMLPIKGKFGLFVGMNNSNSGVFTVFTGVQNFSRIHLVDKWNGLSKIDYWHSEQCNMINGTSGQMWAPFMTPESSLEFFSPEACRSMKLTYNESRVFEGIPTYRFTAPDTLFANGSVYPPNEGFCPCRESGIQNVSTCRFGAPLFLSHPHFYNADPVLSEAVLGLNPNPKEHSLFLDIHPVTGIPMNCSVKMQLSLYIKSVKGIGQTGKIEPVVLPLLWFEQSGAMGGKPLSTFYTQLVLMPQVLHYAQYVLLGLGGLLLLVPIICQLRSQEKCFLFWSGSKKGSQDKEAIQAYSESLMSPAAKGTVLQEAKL

The assay addresses Scavenger receptor class B member 1 (Mus musculus) (UniProt Q61009). The experiment in a line: inhibitors of SR-BI mediated HDL lipid uptake, primary screen, ldlA[mSR-BI] cells, fluorescence, single point (AID 488896).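 Further: 0% = median of neutral control wells and 100% = median of positive control wells.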 Conditions: ldlA[mSR-BI] CHO cells, DiI-HDL uptake fluorescence, 3 h; at 12.5 µM; stronger effect = higher value.
`CCOc1cc(/C=N/NC(=O)c2cccc(S(=O)(=O)N3CCOCC3)c2)ccc1OCC(=O)N(C)C`: the inhibition was 23.7% (inactive). Consider `CN(CCc1ccccc1)C(=O)c1cccc(NC(=O)Cc2cccc(NC(=O)C3CCCN(C(=O)CCc4ccccc4)C3)c2)c1` (stereo unspecified), for which the inhibition was 78.5% (active). Consider `COc1ccc(C(CNC(=O)c2cccc(S(=O)(=O)Nc3ccc(Br)cc3)c2)N(C)C)cc1` (stereo unspecified), for which the inhibition was -24.3% (inactive). For `CC[C@]12c3[nH]c4cc(CCC(=O)N(C)C)ccc4c3CCN1C(=O)[C@@H](CC(=O)NCc1ccco1)C[C@@H]2C(=O)N1CCN(C(=O)c2ccco2)CC1`, the inhibition was 2.87% (inactive). Consider `COc1ccc(-c2cc(C(=O)Nc3ccccc3O)c3ccccc3n2)cc1`, for which the inhibition was 41.1% (inactive). Regarding `COc1ccc(/C=N/N=C2/C(=O)Nc3ccccc32)cc1O`, the inhibition was -2.91% (inactive).

For the compound `CCn1c(SCC(=O)N/N=C/C=C/c2ccccc2[N+](=O)[O-])nnc1-c1ccccc1`, the inhibition is 14.2% (inactive). Consider `O=C(O)c1ccc(/C=N/NC(=O)c2ccc(Br)cc2)cc1`, for which the inhibition was -48.4% (inactive). Under `O=S1(=O)CSCS(=O)(=O)C1` stands -19.5% (inactive); under `Cc1nn(-c2ccc(F)cc2)c(Cl)c1/C=C(/CCC(=O)O)c1nc2ccccc2s1`, -16% (inactive). Consider `Cn1c(N)cc(=O)n(C)c1=S`, for which the inhibition is -17.8% (inactive). With `Brc1ccc(-c2csc(N/N=C/c3cccnc3)n2)cc1`, the inhibition was 37.2% (inactive). Turning to `COc1ccc(NC(=O)C2=NNC(=O)CC2)cc1S(=O)(=O)N1CCCCC1`, the inhibition is 12.9% (inactive). For the compound `O=C(Nc1c[nH]c(=O)[nH]c1=O)OCc1ccccc1`, the inhibition was -8.08% (inactive). Take `Cc1cc(N2CCCC2)ccc1NC(=O)COc1ccc(Cl)cc1`: the inhibition was 75.9% (active). Take `COCCNc1cc(-c2ccccc2)nc2cc(-c3cccc(F)c3)nn12`: the inhibition is 71.2% (active). Under `Cc1cccc(-c2nc(Nc3ccc(O)cc3)c3ccccc3n2)c1` stands 74.9% (active); under `CSCCC(NC(=O)COc1ccccc1)C(=O)OCc1ccc(Cl)cc1` (stereo unspecified), -22.7% (inactive). For `CCCCCC(=O)Nc1ccc(C(=O)N/N=C/c2ccc([N+](=O)[O-])cc2)cc1`, the inhibition is 92.9% (active). Then `CN1CCN(c2ccc(S(=O)(=O)Nc3ccccc3)cc2[N+](=O)[O-])CC1`, with -5.63% (inactive). Then `COc1ccc(Cl)cc1NC(=O)c1oc(C)nc1C`, with 10.4% (inactive); and `O=C(NNc1nc(N2CCCC2)nc(N2CCCC2)n1)c1ccccc1`, with -25.2% (inactive).

Take `O=C(CCC(=O)N1CCN(S(=O)(=O)c2ccc(Cl)cc2)CC1)NCc1cccc(C(F)(F)F)c1`: the inhibition is -6.5% (inactive). Then `CC(C)Sc1nc(N)nc2c1ncn2C1OC(CO)C(O)C1O` (stereo unspecified), with -12.5% (inactive); and `COc1ccc(C(CNC(=O)c2cccc(S(=O)(=O)Nc3ccccc3Cl)c2)N2CCOCC2)cc1` (stereo unspecified), with 79.7% (active); and `COC(=O)C(C)Sc1ccc2nnc(-c3cccc(F)c3)n2n1` (stereo unspecified), with -12.2% (inactive).

In the case of `CCn1c2ccccc2c2cc(NC(=O)COC(=O)c3cc(S(=O)(=O)N4CCCCC4)ccc3Cl)ccc21`, the inhibition was 77.1% (active). With `CCn1c(-c2cc(OC)ccc2OC)csc1=Nc1c(C)n(C)n(-c2ccccc2)c1=O`, the inhibition was -4.8% (inactive). As to `OCC1(CO)CC2(C1)CC(CO)(CO)C2`, the inhibition was -21.2% (inactive).

For the compound `CC(C)(C)c1nnc2sc(SCC(O)=C(C#N)c3nc4ccccc4[nH]3)nn2c1=O`, the inhibition is 22.5% (inactive). Turning to `c1ccc(-c2c[nH]c(-c3ccccc3)c2)cc1`, the inhibition is 9.83% (inactive). As to `COc1ccc(NC(=O)CCC(=O)Nc2cc(OC)c(NC(=O)c3ccco3)cc2OC)c(OC)c1`, the inhibition is 58.1% (inactive). For the compound `CCC(=O)Nc1ccc(S(=O)(=O)NCC2CCCO2)cc1` (stereo unspecified), the inhibition is 16.2% (inactive). With `CCCCN1C(=O)/C(=C2/C=CC=CN2C)SC1=S`, the inhibition is 8.97% (inactive). Regarding `NC(=O)c1ccc(N2CCCC2)nc1`, the inhibition is -0.443% (inactive). For `CC(C)CN(C(=O)COC(=O)c1ccc2ccccc2c1)c1c(N)n(Cc2ccccc2)c(=O)[nH]c1=O`, the inhibition was 27.1% (inactive). Then `COc1ccc(Cn2cc(CN3CCS(=O)(=O)N(Cc4ccc(-c5cccc(Cl)c5)cc4)C(C)C3=O)nn2)cc1` (stereo unspecified), with 34.7% (inactive); and `CN(C)S(=O)(=O)Oc1ccccc1C(=O)Nc1ccccc1Cl`, with 79.9% (active); and `CS(=O)(=O)c1ccc2nc(NC(=O)c3ccc(Cl)nc3)sc2c1`, with 32.9% (inactive). In the case of `CCc1ccc2c(c1)C1(NN=C(c3ccccc3)S1)C(=O)N2` (stereo unspecified), the inhibition was 115% (active). For the compound `Cc1ccc(S(=O)(=O)c2cc3c(=O)n4cccc(C)c4nc3n(CCc3ccccc3)c2=N)cc1C`, the inhibition is -25.8% (inactive). Take `CCOC(=O)CCC(NC(=O)c1ccc(CNc2nc3cc(C(F)(F)F)ccc3nc2C(=O)OCC)cc1)C(=O)OCC` (stereo unspecified): the inhibition is 43.7% (inactive). Turning to `CC/C(=C\c1ccc(Cl)cc1)c1ccncc1`, the inhibition is 29.1% (inactive). Under `Cc1cccc(NC(=O)c2sc3nc4c(c(-c5ccco5)c3c2N)CCC4)c1` stands 77.8% (active); under `CCN(CC)S(=O)(=O)c1cccc(NC(=O)c2ccc(S(=O)(=O)N3CCCC3)cc2)c1`, 41.2% (inactive).

As for `NNC(=O)c1ccc(Cl)cc1Cl`, the inhibition is -14.8% (inactive). As for `COC(=O)CCc1sc(Nc2ccc(Br)cc2)nc1-c1ccc(OC)cc1`, the inhibition was 87.4% (active). Under `CCOc1ccc(NC(=O)Nc2cc(C)ccc2OC)cc1` stands 10.4% (inactive). For `CN(C(=O)c1ccc(NC(=O)Cc2cccc(NC(=O)C3CCN(C(=O)c4ccccc4)CC3)c2)cc1)C1CC1`, the inhibition was 15% (inactive).

On to `Cc1cc(C)cc(OCC(=O)NC(C)c2ccccc2)c1` (stereo unspecified), for which the inhibition was -23.6% (inactive). For the compound `Cc1ccc(NC(=O)c2ccc(S(=O)(=O)NCC3CCCO3)cc2)cc1C` (stereo unspecified), the inhibition was 51.6% (inactive). For the compound `COc1ccc(Br)cc1C(=O)NC(=S)Nc1cc(-c2nc3ccccc3[nH]2)ccc1C`, the inhibition was 60.8% (inactive).

Consider `Cc1ccc(C)c(N2CCN(C(=O)CCCn3c(=O)c4cccn4c4cccnc43)CC2)c1`, for which the inhibition was 84.4% (active). `O=C(N/N=C/c1sc(N2CCCCC2)nc1-c1cccs1)c1cccnc1`: the inhibition was 76.7% (active). For `CCOc1cc(NC(=S)NCc2ccco2)c(OCC)cc1NC(=O)c1ccco1`, the inhibition is 43.4% (inactive). As to `CC(C)(C)C(=O)OCc1nc(-c2ccc(O)c(O)c2)cs1`, the inhibition is -7.58% (inactive). On to `O=C(Nc1ccc(C(F)(F)F)cc1)c1cccc(-n2cnnn2)c1`, for which the inhibition was 9.16% (inactive). For the compound `COc1cc2c(cc1CNC[C@H]1O[C@@H](n3cnc(C(N)=O)n3)[C@H](O)[C@@H]1O)OCO2`, the inhibition was -13.6% (inactive). For the compound `O=C(Nc1cccc(Br)c1)C1CC(=O)N(C2CCCC2)C1` (stereo unspecified), the inhibition is -9.43% (inactive).

Turning to `CCCCCCCCNS(=O)(=O)CCNC1CCCCC1`, the inhibition was -5.35% (inactive). On to `CCOC(=O)/C(C#N)=C/c1ccc(OCC(=O)Nc2ccccc2)c(OC)c1`, for which the inhibition is -11.4% (inactive). As to `Cc1ccc(C2=Nc3c(ccc4ccccc34)C(c3ccncc3)=NN2)cc1`, the inhibition is 2.19% (inactive).

For the compound `COc1ccc(CNCCCn2cnc3c(OCc4ccccc4)ncnc32)cc1`, the inhibition is -7.17% (inactive). On to `COc1cc(CNC2CCCC2)c(Br)cc1OCc1ccccc1`, for which the inhibition was 79.2% (active). As for `Cc1ccccc1N/N=C/c1ccc(N2CCOCC2)cc1`, the inhibition is 15.9% (inactive). For `Cc1ccc(OCCNC(=O)c2cccc(S(=O)(=O)N3CCN(Cc4ccccc4)CC3)c2)cc1`, the inhibition is 20.6% (inactive).

In the case of `CC(C)C(=O)Nc1cccc(NC(=O)c2ccc([N+](=O)[O-])cc2Cl)c1`, the inhibition was -2.31% (inactive). Then `NC(CSC1(c2ccccc2)c2ccccc2-c2ccccc21)C(=O)O` (stereo unspecified), with -5.45% (inactive). As to `Cc1ccc(C)c(NC(=O)CN(C)C(=O)COc2ccc3ccccc3c2)c1`, the inhibition is 2.83% (inactive). For the compound `NC(=O)C1(Nc2ccc(-c3ccccc3)cc2)CCCC1`, the inhibition is 1.01% (inactive). `CN1CCOC1c1ccc(C2OCCN2C)cc1` (stereo unspecified): the inhibition is -6.99% (inactive).

On to `O=[N+]([O-])c1ccc(N=NNc2ccc([N+](=O)[O-])cc2)cc1`, for which the inhibition is -5.77% (inactive). On to `COC(=O)Cc1nc2c(N)nc(N)nc2[nH]c1=O`, for which the inhibition was -15.9% (inactive).

As to `COc1ccc(-c2c(C)cc3oc(=O)cc(-c4ccccc4)c3c2C)cc1C=O`, the inhibition is 75.1% (active). Take `Cn1cc(C2OC(=O)c3ccccc32)c2ccccc21` (stereo unspecified): the inhibition was 3.47% (inactive). Turning to `CCOC(=O)c1nc(Nc2ccc(C(=O)OC)cc2)c2ccccc2n1`, the inhibition was 33.7% (inactive). For the compound `CC(=O)Nc1cccc(-c2csc(Nc3cccc(C)n3)n2)c1`, the inhibition was 76.4% (active). Consider `Cc1cccc(NC(=O)c2sc3nc(N4CCOCC4)c4c(c3c2N)CCCC4)c1`, for which the inhibition was 68% (inactive).

Regarding `CN(CCNC(=O)c1cc2c(-c3ccccc3F)nn(C)c2s1)C1CCCCC1`, the inhibition was 42% (inactive). For the compound `O=C1c2ccccc2C(=O)C1C(=O)C1CC1`, the inhibition was -19.4% (inactive). With `COc1ccc2nc(NC(=O)[C@@H]3CCCN3C(=O)c3cccs3)sc2c1`, the inhibition is 14.9% (inactive). Under `FC(F)(F)c1ccc(-c2cccc3c2C2CC3CCN2Cc2ccccc2)cc1` (stereo unspecified) stands -20.1% (inactive); under `COc1ccc(-c2nn(-c3ccccc3)cc2C(=O)Nc2nccs2)cc1OC`, 74.4% (active). For the compound `Cc1c(NC(=O)c2cc(-c3ccc(Cl)s3)nc3ccccc23)c(=O)n(-c2ccccc2)n1C`, the inhibition was 95.8% (active). On to `CC(C)(C)OC(=O)NNc1c2ccccc2nc2ccccc12`, for which the inhibition is 23.2% (inactive).

On to `CCCCCC(=O)NC(=S)NNC(=O)c1ccc([N+](=O)[O-])cc1`, for which the inhibition was 11.5% (inactive). Under `COc1cc2c(cc1OC)C1C(=O)c3cc(OS(C)(=O)=O)c(OC)cc3C1N(C)C2=O` (stereo unspecified) stands -1% (inactive); under `Cc1ccc(C(=O)O)c(NC=O)c1OCc1ccccc1`, -19.3% (inactive); under `COc1ccc(Cl)cc1C=CC=NNC(=O)c1ccncc1`, 70% (inactive). Consider `O=c1[nH]c(=S)[nH]c(O)c1/C=C1\C=Nc2ccccc21`, for which the inhibition is -12.1% (inactive). As to `O=C(c1cccc(S(=O)(=O)N2CCCCCC2)c1)N1CCN(Cc2ccccc2)CC1`, the inhibition is 19.3% (inactive).
